# From the supplement of paper PMC12636033
# ± gives the standard deviation of the averaged measurements. Over roughly 33,000 sequences, “E-score (rank enrichment, -0.5 to 0.5)” has its median near -0.0043; the highest 2% begin near 0.24. The sample holds the highest values, similar sequences and a random draw of the others, so the mix is not that of the screen.
# Test system: 2Sp-muMax20 (muMax20 with two 2,6-bis(methyl)pyridine Cys staples)
# Assay: PBM 8-mer E-score (E-score (rank enrichment, -0.5 to 0.5)); higher = stronger preferential binding
# Description: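 Protein binding microarray (universal PBM chip covering all 10-mers in fixed probe flanks) with chemically synthesized human Max(13-93) bHLH-LZ analogs (not full-length Max) bearing noncanonical residues (hArg, Tha, Aib, Nle at 65) and aromatic Cys staples. Read-out per 8-mer (and its reverse complement): E-score (rank-based enrichment, -0.5 to 0.5) and Z-score of median probe intensity.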
row,Sequence,PBM 8-mer E-score
1,ATTAATTC,0.229 ± 0.026
2,AGCAAGAT,-0.0742 ± 0.058
3,AAGGTCAT,-0.149 ± 0.0067
4,AACCGGAA,-0.0983 ± 0.0079
5,AACCACGC,0.0757 ± 0.035
6,AATATACA,0.272 ± 0.012
7,GCGTGTTA,0.103 ± 0.02
8,GATTAAGA,-0.00249 ± 0.0063
9,CGATGACC,-0.245 ± 0.045
10,CATATTTA,0.228 ± 0.01
11,AATATAAG,0.249 ± 0.07
12,GGCGTCAC,0.0505 ± 0.091
13,GCTTAGCA,0.039 ± 0.11
14,TAAATAAA,0.129 ± 0.012
15,AATCTAAA,0.0534 ± 0.04
16,CTTTCGTC,-0.0338 ± 0.038
17,AGCACCGC,-0.216 ± 0.056
18,ATTCGACA,-0.0611 ± 0.091
19,GGTTGGCA,-0.0827 ± 0.032
20,AGTCATAT,0.24 ± 0.015
21,TAGTCAAA,0.27 ± 0.033
22,CAGAGATC,-0.137 ± 0.014
23,CTACCCCA,0.283 ± 0.011
24,CCCGTGCG,-0.119 ± 0.06
25,GAACGAAC,-0.022 ± 0.033

row,Sequence,PBM 8-mer E-score
1,CCAGAAAA,-0.0128 ± 0.11
2,CAGAAAAG,0.0222 ± 0.11
3,ACATACAG,0.191 ± 0.11
4,ATCCTCGG,-0.136 ± 0.022
5,ACGGGATA,0.146 ± 0.0045
6,AACGCGTG,0.13 ± 0.022
7,GCCAAACC,-0.0278 ± 0.14
8,GAAATGTA,0.0185 ± 0.077
9,ACCGCCCC,0.132 ± 0.0083
10,ACCCCAGA,0.102 ± 0.066
11,CTCAGGTC,-0.298 ± 0.018
12,AACCTACT,-0.0133 ± 0.062
13,CCCGCCAG,-0.131 ± 0.01
14,AAAGTTTA,0.206 ± 0.054
15,AGATGTGA,0.199 ± 0.019
16,TAAATGTA,0.281 ± 0.054
17,ATTTTGTA,0.239 ± 0.12
18,ACAGGACC,-0.187 ± 0.045
19,AATTAAGA,0.214 ± 0.0075
20,CTTGCGCA,0.266 ± 0.0099
21,ACCCCGGC,-0.00709 ± 0.083
22,ACCTCTCT,-0.0431 ± 0.11
23,AGCACGCA,0.00395 ± 0.075
24,ACTGGCTC,-0.126 ± 0.031
25,ATTAACAC,0.306 ± 0.05

row,Sequence,PBM 8-mer E-score
1,CAGTCTAG,-0.117 ± 0.05
2,CTGCAACC,-0.145 ± 0.031
3,ATGGGGAC,0.0501 ± 0.13
4,AGGAATGA,0.0595 ± 0.018
5,TAACTATA,0.255 ± 0.07
6,CCAGCTTA,-0.129 ± 0.07
7,AAGCGCTT,0.29 ± 0.074
8,CATAAAAG,-0.0196 ± 0.1
9,GATCATGA,0.139 ± 0.016
10,CCACGTAG,-0.11 ± 0.053
11,ATTGTCTA,0.269 ± 0.012
12,CCTATCCA,-0.0745 ± 0.015
13,CGTGATCC,-0.0859 ± 0.026
14,AGTTGAAA,-0.0343 ± 0.15
15,TGCCGTAA,-0.113 ± 0.098
16,TAAATGCA,0.238 ± 0.1
17,AGTCATAG,0.0709 ± 0.034
18,ATTATAAT,0.169 ± 0.1
19,TGACATAA,0.128 ± 0.05
20,GCAACGGA,0.0572 ± 0.11
21,CGCTTAAA,0.0219 ± 0.026
22,ACAAGTCT,0.287 ± 0.028
23,GTGTGGCA,0.0191 ± 0.059
24,ATACAGCA,0.2373 ± 0.0021
25,CTTAATGA,0.0929 ± 0.029

row,Sequence,PBM 8-mer E-score
1,ATGTATTA,0.21 ± 0.014
2,TCGTACAA,0.1 ± 0.042
3,GTGGGGGA,0.0699 ± 0.011
4,GTATATAC,0.0149 ± 0.075
5,ACGTGCCG,0.0769 ± 0.0064
6,CCGGGAAA,-0.0853 ± 0.032
7,ATGCATGG,0.13 ± 0.055
8,CCTACTAG,0.107 ± 0.023
9,ATATAACC,0.134 ± 0.069
10,AATAGTGA,-0.033 ± 0.029
11,ACACGTAT,0.178 ± 0.052
12,ATCCTGTG,-0.0686 ± 0.032
13,ATTATGCC,0.128 ± 0.012
14,CTGTAATA,0.134 ± 0.074
15,GCCGCCCA,-0.111 ± 0.053
16,CAACCTCG,-0.194 ± 0.05
17,GTATTAAA,0.134 ± 0.014
18,CGGCGGCA,-0.192 ± 0.016
19,CTCCCCCC,-0.0388 ± 0.051
20,ACGTCCAT,-0.0323 ± 0.032
21,ATAACGTG,0.293 ± 0.018
22,AATGAATG,0.24 ± 0.098
23,TGGCGTAA,0.0766 ± 0.16
24,CCGCCCCA,0.344 ± 0.054
25,CTAATTGA,-0.0167 ± 0.015

row,Sequence,PBM 8-mer E-score
1,TGTTCCAA,-0.0197 ± 0.029
2,CACACACC,-4e-05 ± 0.065
3,GACGCGAC,-0.108 ± 0.084
4,GTCGCGAC,0.314 ± 0.014
5,AACATGTC,0.143 ± 0.038
6,AAGATCTT,0.322 ± 0.058
7,GAGGGTTA,0.064 ± 0.0085
8,GAACGTGA,-0.0484 ± 0.032
9,AACGTGAG,0.0157 ± 0.023
10,ATATCTTC,0.294 ± 0.022
11,ATCTACTA,0.263 ± 0.086
12,ATGAGCAG,0.0835 ± 0.083
13,CCGGGCTA,-0.277 ± 0.0046
14,GATGTTTA,0.0541 ± 0.02
15,CGCTGGAG,-0.172 ± 0.023
16,AGTTCCAA,-0.0402 ± 0.057
17,ATATTTCC,0.0705 ± 0.11
18,ACCCCATG,0.297 ± 0.047
19,CCACTTTC,0.123 ± 0.028
20,CATTGATA,0.179 ± 0.1
21,GTTATATA,0.264 ± 0.022
22,CACGTGGG,0.436 ± 0.0081
23,TCGTCTCA,-0.0634 ± 0.048
24,ATGATACG,0.271 ± 0.071
25,AAATACGC,0.236 ± 0.058

row,Sequence,PBM 8-mer E-score
1,AGTCCTTC,-0.195 ± 0.04
2,ACACGTAC,-0.0036 ± 0.092
3,GCAGACGC,-0.0631 ± 0.015
4,AACCATTA,0.293 ± 0.0072
5,CCCGTGAC,-0.0332 ± 0.029
6,GCTAAGTA,0.034 ± 0.091
7,AATGGGTA,0.0946 ± 0.14
8,GATAATGA,0.00488 ± 0.095
9,ACGTTATC,0.034 ± 0.046
10,CCAATCCA,0.00702 ± 0.16
11,AGAACACC,0.0163 ± 0.039
12,ATGCATGC,0.262 ± 0.048
13,GCTTTGCA,-0.0268 ± 0.02
14,CTATAATA,0.0904 ± 0.023
15,AAAGTACC,0.17 ± 0.02
16,AGCCCGTA,-0.23 ± 0.063
17,ACATAGGA,0.102 ± 0.044
18,GGTTCAAC,-0.145 ± 0.05
19,GTATCTCA,0.17 ± 0.075
20,CACGGCGA,-0.0774 ± 0.0095
21,TAGCATGA,0.237 ± 0.075
22,GATTAATC,-0.0645 ± 0.077
23,ATGGGGGA,-0.0138 ± 0.082
24,TCCGGCAA,-0.207 ± 0.0021
25,AACATTAC,0.169 ± 0.003

row,Sequence,PBM 8-mer E-score
1,GTACCATA,-0.00352 ± 0.14
2,AAAATTCC,0.0483 ± 0.056
3,AAACGCGT,-0.0801 ± 0.023
4,CGGTGGGA,-0.0291 ± 0.0059
5,ATAAATTG,0.106 ± 0.026
6,ACCCCAGG,-0.135 ± 0.03
7,ATAACCAG,0.0292 ± 0.0095
8,AACGACTA,0.0385 ± 0.073
9,GAATTATA,0.19 ± 0.11
10,CGCAAAAA,-0.00934 ± 0.005
11,ATACTTTA,0.255 ± 0.07
12,ATCCCCCA,-0.224 ± 0.14
13,AAACAATT,0.252 ± 0.046
14,CACGCGCG,0.261 ± 0.051
15,ATCGGCCG,-0.187 ± 0.13
16,AAAGGCCG,0.281
17,AAAATCAG,0.0292 ± 0.03
18,AACTACAG,-0.122 ± 0.011
19,AGGAGGGG,0.269 ± 0.0072
20,CGAACCTA,-0.123 ± 0.015
21,AAGGTGAT,0.157 ± 0.033
22,CCCACGCG,0.231 ± 0.014
23,CTACAAAA,0.0122 ± 0.043
24,GTAATATA,0.255 ± 0.07
